The term AC50 denotes the concentration giving half of the maximal activity seen.

The source made the active and inactive calls. Rule for the calls: active = hit-call score of the fitted dose curve at least 0.9, where 1 is the maximum; inactive = score below 0.9.

Read-out in this test: Pselectin, SELP (gene 6403)
Nature of the test: BSK_4H_Pselectin: BioMAP Diversity Plus: 4H Assay for Pselectin Biomarker Activity (AID 2283026). The conditions noted are these: primary human endothelial cells (HUVEC); actives raise or lower the signal. The procedure:
BSK_4H is a cell-based, multiplexed-readout assay that uses umbilical vein endothelium, a human vascular primary cell, with measurements taken at 24 hours after chemical dosing in a 96-well plate.BSK_4H_Pselectin is an assay component measured in the BSK_4H assay. It measures P-Selectin antibody related to regulation of gene expression using ELISA technology.Data from the assay component BSK_4H_Pselectin was analyzed into 1 assay endpoint. This assay endpoint, BSK_4H_Pselectin, was analyzed with bidirectional fitting relative to DMSO as the negative control and baseline of activity. Using a type of binding reporter, gain or loss-of-signal activity can be used to understand changes in the signaling as they relate to the gene SELP. Furthermore, this assay endpoint can be referred to as a primary readout, because this assay has produced multiple assay endpoints where this one serves a signaling function. To generalize the intended target to other relatable targets, this assay endpoint is annotated to the cell adhesion molecules intended target family, where the subfamily is selectins.
The levels of cell surface (or secreted, indicated by the prefix "s") biomarker endpoints were measured by ELISA. Overt cytotoxicity to cells in confluent adherent cultures (all systems other than the BT system) was assessed by measuring total protein levels using sulforhodamine B (SRB) staining in parallel cultures at the time of biomarker measurements, indicated as SRB endpoints. For proliferation assays for adherent cell types, individual cell types are cultured at sub-confluence and relative cell numbers quantified by SRB staining at time points optimized for each system (48 h: 3C and CASM3C systems; 72 h: BT and HDF3CGF systems; 96 h: SAg system). SRB was performed by staining cells with 0.1% SRB after fixation with 10% TCA and reading wells at 560 nm.Viability and proliferation of PBMC (T cells) was quantified by Alamar Blue reduction for the SAg and BT systems. For PBMC viability (referred to as PBMC Cytotoxicity within the assay endpoint names), cells were plated (75,000/well in a 96-well plate) and then chemical samples added for 1 h before addition of activators, SEB and TSST-1 (20 ng/mL final concentration each). Cells were incubated for 90 h. Then, Alamar Blue (20 uL/well) (Invitrogen, Cat DAL1100) was added for 6 h, and the plates were read with a fluorescence microplate reader at 546/580 nm (excitation/emission). For PBMC proliferation, cells were plated and activated as above but incubated for only 16 h prior to addition of Alamar Blue. Plates were read after 6 h.
For the compound `CC1=CC(=O)CC(C)(C)C1`, the outcome was inactive.

Regarding `O=P(OC(CCl)CCl)(OC(CCl)CCl)OC(CCl)CCl`, the result was inactive.

For `Cc1[nH]cnc1C[C@H]1CCc2c(C)c3ccccc3n2C1=O`, the AC50 was 21.4 µM (active).

Consider `CC(C)(O)c1coc(S(=O)(=O)NC(=O)Nc2c3c(cc4c2CCC4)CCC3)c1`, for which the outcome was inactive.

On to `CCN(C(=O)c1cc(C)cc(OC[C@H](C)Nc2ccncc2)c1)C(C)C`, for which the result was inactive.

With `C=CCCCCCCCCC(=O)O`, the outcome was inactive.

Regarding `CC[C@H]1CC[C@H](NCc2cc3c(cc2OC)[C@H]2C[C@H]2C(=O)N3C)[C@H](c2ccccc2)N1`, the outcome was inactive.

Take `O=C(O)CCN(C1(C(=O)NO)CCCC1)S(=O)(=O)c1ccc(Oc2ccc(F)cc2)cc1`: the result was inactive.

Regarding `O=c1[nH]c2ccc(S(=O)CCN3CCC(Cc4ccc(F)cc4)CC3)cc2o1` (stereo not given), the outcome was inactive.

For `Cc1ccc(N)cc1O`, the outcome was inactive.

As to `CCC(C)(C)C(=O)O[C@H]1C[C@@H](C)C=C2C=C[C@H](C)[C@H](CC[C@@H]3C[C@@H](O)CC(=O)O3)[C@H]21`, the outcome was inactive.

In the case of `CCCCCCc1ccc(O)cc1O`, the AC50 was 32.3 µM (active).

Regarding `C1N2CN3CN1CN(C2)C3`, the result was inactive.

In the case of `CN(C)c1ccc(N=NS(=O)(=O)O)cc1`, the outcome was inactive.

For `CNCc1ccc(NC(=O)c2c[nH]c3c2C(=O)CCC3)cc1`, the outcome was inactive.

Take `CC(C)CC(C)(O)C#CC(C)(O)CC(C)C` (stereo not given): the result was inactive.

`Oc1ccc2c(c1)-c1ccccc1C2`: the outcome was inactive.

Consider `O=C1CCCCCN1`, for which the result was inactive.

As for `Clc1nc(Cl)c(Cl)c(Cl)c1Cl`, the AC50 is 30.2 µM (active).

For the compound `CCCCCCCCCCCCc1ccccc1`, the AC50 was 31.5 µM (active).

On to `Cn1c(=O)c2c(ncn2C)n(C)c1=O`, for which the outcome was inactive.

Regarding `CCc1cc(SCc2sc(-c3ccc(C(F)(F)F)cc3)nc2CN2CCN(c3ccc(OC)cc3)CC2)ccc1OCC(=O)O`, the AC50 is 11.3 µM (active).

Turning to `NC(=O)NO`, the result was inactive.

For the compound `CCCCCCCCO`, the outcome was inactive.

Consider `COc1ccc(/C=C/S(=O)(=O)NC(=O)c2ccc(C)cc2Cl)cc1`, for which the outcome was inactive.

As for `Nc1nc2ncc(CNc3ccc(C(=O)N[C@@H](CCC(=O)O)C(=O)O)cc3)nc2c(=O)[nH]1`, the outcome was inactive.

With `CC(C)=CCCC(C)=CC=O`, the outcome was inactive.

In the case of `COc1ccc2sc(C(=O)Nc3nnn[nH]3)c(OC(C)C)c2c1`, the AC50 is 4.45 µM (active).

For the compound `CC(C)CCO`, the outcome was inactive.

For `CN(C)c1ccc(Cc2ccc(N(C)C)cc2)cc1`, the AC50 was 32.8 µM (active).

For `C1=CCCC=CCCC=CCC1`, the result was inactive.

As for `CCOC(=O)c1ccc(C2CCC(NC[C@H](O)COc3ccc(O)c(NS(C)(=O)=O)c3)CC2)cc1` (stereo not given in full), the AC50 was 27 µM (active).

Turning to `CC(C)CCCCCCCOC(=O)CCCCC(=O)OCCCCCCCC(C)C`, the outcome was inactive.

As for `CCNc1ccccc1`, the outcome was inactive.

For `Cn1cnc([N+](=O)[O-])c1Sc1ncnc2nc[nH]c12`, the result was inactive.

Take `CC(=O)OC[C@H]1O[C@@](COC(C)=O)(O[C@H]2O[C@H](COC(C)=O)[C@@H](OC(C)=O)[C@H](OC(C)=O)[C@H]2OC(C)=O)[C@@H](OC(C)=O)[C@@H]1OC(C)=O`: the result was inactive.

Consider `CNS(=O)(=O)c1cc(C(=O)N2CCC(CCN3C4CCC3CC(n3c(C)nc5ccccc53)C4)(c3cccc(F)c3)CC2)c(Cl)cc1F` (stereo not given), for which the AC50 was 13.2 µM (active).

Take `Cc1ccc(C)c(O)c1`: the result was inactive.

With `CCCN(C1CCN(C(=O)C2CCNCC2)CC1)[C@@H]1CCc2ccc(OC)cc2C1`, the outcome was inactive.

`O=C1CCC(N2C(=O)c3ccccc3C2=O)C(=O)N1` (stereo not given): the outcome was inactive.

Source of the values: PubChem BioAssay (EPA / NIEHS).
